Compounds with a hit are over-represented: about 6.9% of the library has one in this group of screens.
S-ASM inh: blocks human secretory acid sphingomyelinase. placental ASM, HMU-PC fluorogenic substrate, 60 min. Potency, µM (doses to about 57.5 µM), inactives show at the highest dose activity change, negative = inhibition, actives largely listed as inhibitors. 340,000 tested, 0.006% active. AID 504937; note: potency is the fitted concentration of half-maximal effect
Target sequence (P17405 47-631 limits assumed): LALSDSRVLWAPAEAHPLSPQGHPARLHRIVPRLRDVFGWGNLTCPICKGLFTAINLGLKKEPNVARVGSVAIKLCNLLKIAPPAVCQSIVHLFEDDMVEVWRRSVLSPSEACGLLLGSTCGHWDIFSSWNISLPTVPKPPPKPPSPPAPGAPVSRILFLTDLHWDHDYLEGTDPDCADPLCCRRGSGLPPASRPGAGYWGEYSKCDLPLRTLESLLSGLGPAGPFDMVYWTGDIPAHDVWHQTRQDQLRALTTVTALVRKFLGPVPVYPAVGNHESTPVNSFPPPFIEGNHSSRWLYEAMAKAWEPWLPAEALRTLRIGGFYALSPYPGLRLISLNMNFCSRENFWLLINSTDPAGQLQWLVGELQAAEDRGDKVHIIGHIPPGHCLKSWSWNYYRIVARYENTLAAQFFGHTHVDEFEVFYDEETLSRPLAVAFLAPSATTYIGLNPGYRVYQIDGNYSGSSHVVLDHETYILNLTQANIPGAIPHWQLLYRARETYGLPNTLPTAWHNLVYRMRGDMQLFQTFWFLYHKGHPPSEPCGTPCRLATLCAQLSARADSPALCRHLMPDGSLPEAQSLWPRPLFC
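HMU-PC0 cleavage (9 uM final) by human placental ASM, 60 min at 37 °C following 10 min compound exposure at RT; stopped at pH 10, fluorescence Ex 386/Em 447 nm.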
SW480 rerep: induces DNA re-replication in SW480 colon adenocarcinoma cells; SW480 DNA re-replication, Hoechst DNA content imaging, 48 h; 340,000 tested, 1.8% active; AID 624297; Potency, µM (series often up to 46.1 µM), without a hit: at the highest dose re-replication activation, usual class: activators; note: potency is the fitted concentration of half-maximal effect; % of control where 0% means no effect; nearly all actives have a fitted effect of over 55% in size
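Image-based DNA-content assay: after two days of treatment, nuclei were labelled with the DNA dye Hoechst and imaged, and hits were compounds raising the count of nuclei showing high fluorescence intensity.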
Giardia kill: Giardia lamblia killing; AID 540267; 340,000 tested, 0.15% active; activity change, % at 7.66 µM, hits read low; Giardia lamblia trophozoite viability; in the data active = activity change below about -80%; inconclusive = between about -30% and that limit;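 note: parasites exposed to compound for two days anaerobically before the ATP read; % is set by controls: 0 for no effect and ±100 for the full control effect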
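Luminescent ATP signal served as the viability read-out, measured 15-30 min after adding ATP detection reagent to trophozoites that had been incubated with compounds for 48 hrs at 37 deg C anaerobically at 100 cells/well.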
KB-3-1 tox: kills parental KB-3-1 adenocarcinoma cells. KB-3-1 viability, CellTiter-Glo ATP luminescence, 72 h. Potency, µM (doses to about 46.1 µM), hits mostly cytotoxic. 400,000 tested, 1.4% active. AID 1347075; note: potency is the fitted concentration of half-maximal effect; % is set by controls: 0 for no effect and ±100 for the full control effect; nearly all actives have a fitted effect of over 60% in size
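KB-3-1 cells, DMEM (no phenol red) + 10% FBS; compound by pin transfer, 72 h, 37 °C. Readout: CellTiter-Glo luminescence after 10 min. Data normalized, curve-fitted.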
KB-V1 cytotox: kills drug-selected multidrug resistant KB-V1 cells | KB-V1 MDR cells viability, CellTiter-Glo, 72 h | Potency, µM (series often up to 46.1 µM), usual class: cytotoxic | 400,000 tested, 3.4% active | AID 1347076; note: potency is the fitted concentration of half-maximal effect; % is set by controls: 0 for no effect and ±100 for the full control effect; nearly all actives have a fitted effect of over 60% in size
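qHTS viability screen in drug-selected KB-V1 MDR cells: 72 h compound treatment at 37 degrees C, ATP luminescence end point.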
MCF10A rerep: induces DNA re-replication in MCF 10a normal breast cells; MCF 10A DNA re-replication, Hoechst nuclear intensity, 48 h; Potency, µM (titrated, usually from 46.1 µM), for inactives: at the top dose activity, positive = re-replication, most hits filed as activators; 350,000 tested, 2.9% active; AID 624296; note: potency is the fitted concentration of half-maximal effect; % of control where 0% means no effect; nearly all actives have a fitted effect of over 50% in size
* hit, by the source's call; i = inactive; u = inconclusive; x = not tested or not shown. Unless noted, calls come from the whole dose curve; as a rule, active = well fitted curve in the direction sought with a large enough effect; inconclusive = small, poorly fitted or top-dose-only effect, or another doubt; inactive = no such curve, though single readings can be large; an effect the other way counts as inactive or inconclusive.

SMILES	S-ASM inh	SW480 rerep	Giardia kill	KB-3-1 tox	KB-V1 cytotox	MCF10A rerep
CCOC(=O)c1ccccc1NC(=O)NCc1cccn1Cc1ccc(F)cc1	x	x	x	u	i	x
O=C(Nc1ncc2c(n1)-c1ccccc1CC2)c1cccc(Cl)c1	0.4%	u	15.4	10.3µM*	u	13µM*
CCOC(=O)c1cc(-c2ccc(N3CCOCC3)cc2)nn1-c1ccccc1	u	1.8%	-4.1	i	i	24.2%
CCOCCc1nn2c(=O)cc(COC(=O)c3ccc(NC(=O)c4cccs4)cc3)nc2s1	x	x	x	i	i	x
CCCNS(=O)(=O)c1ccc(CCC(=O)N2CCN(c3ccc(F)cc3)CC2)cc1	0.1%	-3.1%	5.4	u	9.2µM*	24.2%
Clc1ccc(C(Cn2ccnc2)OCc2c(Cl)cccc2Cl)c(Cl)c1 (centres undefined)	-5.1%	u	u	i	u	4.61µM*
CC1CC1C(=O)Nc1nc(-c2ccc(Cl)s2)cs1 (centres undefined)	-2.7%	3.6%	-3.6	u	13µM*	10.3%
Cc1cn2c(=O)cc(COc3ccccc3NC(=O)c3ccc(Cl)cc3)nc2s1	x	x	x	i	i	x
COc1ccccc1-c1nc(C#N)c(N2CCc3ccccc3C2)o1	-0.6%	16.9%	-8.7	u	u	16.4µM*
CCN(CC)C(=O)CSc1nc(C)cc(C)c1C#N	13.7%	-6.2%	-27.7	i	i	1.0%
CC(=O)Nc1ccc(NS(=O)(=O)c2ccc3[nH]c4c(c3c2)CCCCC4)cc1	x	x	x	i	i	x
Cc1nnc(SCC(=O)N2c3ccccc3C(C)(c3ccccc3)CC2(C)C)s1 (centres undefined)	u	6.3%	4.7	16.4µM*	8.2µM*	u
Cc1cccc(-n2c(=O)c3ccccc3n(Cc3ccccc3)c2=O)c1	x	x	x	i	i	x
COc1cc(/C=C(/C(=O)O)c2ccc(-c3ccccc3)cc2)cc(OC)c1OC	-3.3%	20.6µM*	13.0	u	u	14.6µM*
CCCCNC(=S)N(C)/N=C/c1ccc(OCC(=O)Nc2c(C)cc(C)cc2C)c(OC)c1	-7.2%	16.4µM*	35.6	i	i	18.4µM*
CC(C)OCCCn1c(=NC(=O)c2cccs2)c(C#N)cc2c(=O)n3ccccc3nc21	i	20.6µM*	-12.7	i	u	11.6µM*
O=C(Nc1ccc2c(c1)OCO2)c1ccc(NC2CC2)c([N+](=O)[O-])c1	-10.7%	u	2.5	u	14.6µM*	u
CC(C)C(=O)OCC(=O)[C@@]12OC(C3CCCCC3)O[C@@H]1CC1C3CCC4=CC(=O)C=C[C@]4(C)C3[C@@H](O)C[C@@]12C (some centres undefined)	x	11.9µM*	x	x	x	u
Cc1c(NC(=O)/C(C#N)=C/c2ccc(-c3ccc(Cl)c(Cl)c3)o2)c(=O)n(-c2ccccc2)n1C	-16.3%	6.7%	-4.9	i	i	5.0%
Cn1nnnc1Sc1ncnc2scc(-c3cccc(F)c3)c12	0.5%	4.2%	25.9	i	i	u
COc1ccc(Nc2c(-c3ccc(Cl)cc3)nc3cnccn23)cc1OC	x	x	x	i	i	x
CN1CCc2c(OCC(=O)N3CCCc4ccccc43)cccc2C1=O	2.9%	u	-27.5	i	u	8.6%
O=c1c2cc([N+](=O)[O-])cc([N+](=O)[O-])c2[nH]n1-c1ccccc1	-3.4%	-1.6%	5.6	u	0.82µM*	u
Oc1cc2cc(CCN3CCN(c4nsc5ccccc45)CC3)c(Cl)cc2[nH]1	x	-4.8%	x	x	x	16.3%
COc1ccc2nc(N(CCN(C)C)C(=O)/C=C/c3cccs3)sc2c1	-6.5%	3.4%	-6.4	u	i	26.2%
SMILES	S-ASM inh	SW480 rerep	Giardia kill	KB-3-1 tox	KB-V1 cytotox	MCF10A rerep
Cc1cc(C)n(-c2nc(NCC3CCCO3)c3c4c(sc3n2)COC(C)(C)C4)n1 (centres undefined)	165.8%	16.8%	5.9	16.4µM*	u	u
CN(C)C1(CNC(=O)c2cccc(S(=O)(=O)NCc3ccccc3)c2)CCCCC1	2.4%	-0.5%	45.8	i	i	9.2%
C[N+]1(CC(=O)c2ccc(Oc3ccc(C(=O)C[N+]4(C)CCOCC4)cc3)cc2)CCOCC1	x	x	x	i	i	x
Cc1[nH]n2c(=O)c3c(nc2c1-c1ccc(Cl)cc1)CCC3	2.3%	-13.1%	-5.1	8.2µM*	u	u
CCOc1cccc2sc(N(CCN(C)C)C(=O)CCS(=O)(=O)c3ccccc3)nc12	x	-2.9%	14.6	i	i	-3.0%
CCSc1ncnc2nc[nH]c12	x	x	6.8	u	u	x

Source: PubChem (National Center for Advancing Translational Sciences (NCATS))
